Compound activity as filed in PubChem.
LMNA splice mod – changes lamin A minigene splicing in HeLa cells; HeLa LMNA splicing GFP/RFP minigene ratio, 48 h; AID 1487; hit rate 0.01% among 200,000; Potency, µM (series often up to 46.1 µM), for the others: at the highest dose ratio change, negative = inhibition, usual class: inhibitors; active = well fitted inhibition curve with a large enough effect in the signal ratio, with a control signal flat, not every such curve was filed as active; inconclusive = small, poorly fitted or top-dose-only effect, or effect the other way, or a change in a side signal; the % refers to the signal ratio; note: % is set by controls: 0 for no effect and ±100 for the full control effect
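S3 HeLa stable clones carrying a lamin A-EGFP splicing minigene plus DsRed2 were seeded at 600 cells/well in Opti-MEM with 2% FBS, pin-dosed and incubated 48 h at 37°C. Acumen cytometry (488 nm) gave the GFP/RFP total-intensity ratio.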
HTT aggregate – reduces HttQ103-GFP aggregates in PC12 cells | PC12 HttQ103-GFP aggregates, Acumen cytometry, 40 h | Potency, µM (highest dose often 46.1 µM), inactives show at the top dose activity change, negative = inhibition, hits mostly inhibitors | hit rate 1.1% among 220,000 | AID 1688; note: % is set by controls: 0 for no effect and ±100 for the full control effect; nearly all actives have a fitted effect of over 60% in size
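Huntingtin Q103 exon 1–GFP aggregates in induced PC12 cells (100 nM tebufenozide) were quantified by cytometry from lysates, with compounds dosed in titration.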
ALDH1A1 inh – blocks purified human ALDH1A1 activity. P00352. Purified ALDH1A1, NADH fluorescence, propionaldehyde substrate. Potency, µM (doses to about 75.3 µM), for the others: top-dose activity, negative = inhibition, usual class: inhibitors. hit rate 7.3% among 220,000. AID 1030; active = well fitted inhibition curve with a large enough effect, not every such curve was filed as active; inconclusive = small, poorly fitted or top-dose-only effect, or another doubt; inactive = no such curve, though single readings can be large or run the other way;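 note: plate controls were no enzyme wells and a reference inhibitor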
Target sequence (P00352 whole entry, looked up): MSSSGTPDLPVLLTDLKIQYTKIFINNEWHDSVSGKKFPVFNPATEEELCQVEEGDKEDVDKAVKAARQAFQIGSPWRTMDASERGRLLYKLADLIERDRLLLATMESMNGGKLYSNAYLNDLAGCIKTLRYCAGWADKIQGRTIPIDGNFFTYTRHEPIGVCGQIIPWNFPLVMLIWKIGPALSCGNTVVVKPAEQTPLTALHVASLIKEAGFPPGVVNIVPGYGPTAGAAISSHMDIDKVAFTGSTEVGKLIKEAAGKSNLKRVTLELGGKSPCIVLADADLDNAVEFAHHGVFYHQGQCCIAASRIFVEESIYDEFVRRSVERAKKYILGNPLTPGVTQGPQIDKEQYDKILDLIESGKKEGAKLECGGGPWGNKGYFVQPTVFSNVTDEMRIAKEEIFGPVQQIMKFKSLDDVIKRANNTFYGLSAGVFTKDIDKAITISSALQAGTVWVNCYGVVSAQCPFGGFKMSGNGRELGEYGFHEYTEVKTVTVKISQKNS
HPGD inh – inhibitors of human 15-hydroxyprostaglandin dehydrogenase (HPGD) | P15428 | purified HPGD, NADH fluorescence kinetic, PGE2 substrate | Potency, µM, inactives show top-dose activity change, negative = inhibition, hits mostly inhibitors | hit rate 4.3% among 150,000; active = well fitted inhibition curve with a large enough effect, not every such curve was filed as active; inconclusive = small, poorly fitted or top-dose-only effect, or another doubt; inactive = no such curve, though single readings can be large or run the other way; note: % is set by controls: 0 for no effect and ±100 for the full control effect
Target sequence (P15428 whole entry, looked up): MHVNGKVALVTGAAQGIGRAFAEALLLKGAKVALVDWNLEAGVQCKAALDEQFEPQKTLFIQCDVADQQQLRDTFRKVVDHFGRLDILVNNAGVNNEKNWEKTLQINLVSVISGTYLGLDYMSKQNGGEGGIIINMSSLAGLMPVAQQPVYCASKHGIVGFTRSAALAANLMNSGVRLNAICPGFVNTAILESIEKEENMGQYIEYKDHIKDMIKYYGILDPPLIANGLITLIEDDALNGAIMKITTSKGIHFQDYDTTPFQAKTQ
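NADH formation kinetics: reaction with 30 uM PGE2 and 1 mM NAD+ (final), 20 nM enzyme, Tris-HCl pH 8 with Tween 20, after 15 min compound preincubation at room temperature. Fluorescence change, last versus first of five reads.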
HTT cytoprotect – protects HTT-Q103 PC12 cells, measured by ATP. PC12 HTT-Q103 induced, cytoprotection, ATP luminescence, 40 h. Potency, µM (series often up to 56.4 µM), for inactives: cytoprotection (ATP increase), usual class: activators. hit rate 0.14% among 230,000; note: % of control where 0% means no effect; nearly all actives have a fitted effect of over 45% in size
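Cells were plated at 1500 per well in phenol red-free DMEM with 5% equine and 5% calf serum. Tebufenozide (100 nM final) and compounds were added, then ATPlite reagent, and luminescence was read.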
Numbers without * were called inactive; ? = inconclusive; · = no result shown; [ ] = another dose, or the depositor's remark. A selection: hits, their analogues and other compounds. The true share with any hit is near 8.8%. Unless noted, calls come from the whole dose curve; as a rule, active = well fitted curve in the direction sought with a large enough effect; inconclusive = small, poorly fitted or top-dose-only effect, or another doubt; inactive = no such curve, though single readings can be large; an effect the other way counts as inactive or inconclusive. Potency is the fitted concentration of half-maximal effect.

SMILES	LMNA splice mod	HTT aggregate	ALDH1A1 inh	HPGD inh	HTT cytoprotect
CCCc1cc(=O)[nH]c(SCc2cc(Cl)ccc2OC(F)F)n1	5.3%	2.9%	-0.6%	14.1µM*	?
Cc1nc(CSc2nsc(/C=C/N(C)C)c2C#N)cs1	14.8%[46 µM]	-4.9%	6.31µM*	·	-7.4%
CC(=O)n1cc([C@H]2C=C(C(=O)N3CCN(Cc4ccccc4)CC3)O[C@@H](OCc3ccc(CO)cc3)C2)c2ccccc21	·	22.6%[9.22 µM]	?	·	1.7%[10 µM]
COc1ccc(CC(=O)Nc2cccc(-c3nnc(-c4ccccc4)o3)c2)cc1OC	?	22.4µM*	?	-26.9%	-148.9%[0.074 µM]
COc1ccc(O)c(/C=N/c2sc(C)c(C)c2C#N)c1	-3.0%	28.4%	10µM*	25.1µM*	-20.2%
Cc1onc(-c2ccccc2)c1C(=O)Nc1nnc(COc2ccc(Cl)cc2)s1	?	-14.2%	1.12µM*	2.51µM*	-1.8%[10 µM]
Cc1ccc2c(C(=O)CN3CCN(C4CCCCC4)CC3)c(C)[nH]c2c1	-3.3%	12.0%	12.6µM*	-14.7%	7.6%[0.074 µM]
CCOC(=O)c1c(C)n(C)c2ccc(O)c(CN3CCN(C)CC3)c12	-5.1%	2.4%	17.8µM*	-7.6%	-17.1%
CCC(C)NC(=O)CSc1nc2c(sc3ccccc32)c(=O)n1CCCN1CCOCC1 (stereo unspecified)	2.2%	21.4%	-8.5%	?	15.0%[10 µM]
O=C(CCSc1ccc(Cl)cc1)c1cccs1	?	-13.1%	0.355µM*	20µM*	13.5%[10 µM]
Cn1c(=O)n(C)c2cc([N+](=O)[O-])c(N3CCN(C(=O)c4cccc(F)c4)CC3)cc21	7.8%[46 µM]	14.1%	?	·	-5.7%
CCCNC(=O)C1CNc2ccccc2O1 (stereo unspecified)	10.2%	-10.6%	-2.5%	25.1µM*	-13.8%
Cc1ccc(N2C(=O)/C(=C\c3ccco3)SC2=S)cc1	?	2.2%	?	?	-12.1%
Cc1csc2c(N3CCN(C(=O)c4ccc(C(C)(C)C)cc4)CC3)ncnc12	·	26.6%[9.22 µM]	15.8µM*	·	18.4%[10 µM]
CC(Oc1ccccc1)c1ccn[nH]1 (stereo unspecified)	·	-3.5%[9.22 µM]	4.1%	·	-58.6%
CC(CN(C)C)CN1c2ccccc2Sc2ccc(C(F)(F)F)cc21 (stereo unspecified)	·	-12.5%	·	·	-28.3%
CC(NS(=O)(=O)c1ccccc1)C(=O)NCc1ccco1 (stereo unspecified)	15.3%	-6.7%	23.8µM*	?	-30.9%
CCOC(=O)c1c(CNc2ccncc2)n(C)c2cc(Br)c(O)cc12	·	8.4%	0.6%	·	-67.4%[10 µM]
COc1ccc(Cc2nnc(SCC(=O)NCc3ccco3)o2)cc1	5.1%	-3.5%	?	20µM*	4.9%[10 µM]
O=C1Cc2cc(S(=O)(=O)N3CCCCC3)cc3c2N1CCC3	10.0%[46 µM]	·	·	·	·
O=C(CNC(=O)c1ccccc1F)OCc1cc(=O)n2ccsc2n1	6.8%[46 µM]	·	·	·	·
O=C(CSc1nc2c(cnn2-c2ccc(F)cc2)c(=O)[nH]1)N1CCCc2ccccc21	-2.1%	10.9%	-6.1%	·	14.5%
Cc1ccc(CN(C)C(=O)c2ccccc2Oc2ccccc2)o1	12.3%	10.6%	10µM*	22.4µM*	-25.2%[10 µM]
Cc1ccc(C(=O)Nc2cc([N+](=O)[O-])ccc2C)cc1	·	?	13.3%	·	?
O=C(CCNS(=O)(=O)c1cccc2nonc12)NCCc1ccc(Cl)cc1	-10.5%	-3.2%	20µM*	-5.0%	-4.8%
SMILES	LMNA splice mod	HTT aggregate	ALDH1A1 inh	HPGD inh	HTT cytoprotect
O=C(CC1SC(=O)N(c2ccccc2)C1=O)Nc1ccccc1 (stereo unspecified)	3.1%	30.0%	8.91µM*	?	-15.5%
O=C(CSc1nnnn1-c1cccc2c1CCCC2)NC1CCCC1	9.8%	?	?	?	-8.4%
COC(=O)c1cccc(NC(=O)CCc2cc(OC)c(OC)c(OC)c2)c1	?	3.1%	-1.9%	-13.9%	·
CCOC(=O)c1sc(NC(=O)c2cc(-c3ccc(C)cc3)nc3ccccc23)c(C#N)c1C	6.5%	10µM*	?	22.4µM*	-70.4%
COc1ccccc1N1CCN(C(c2cc3cc(C)ccc3[nH]c2=O)c2nnnn2C2CCCC2)CC1 (stereo unspecified)	4.1%	-5.5%	14.1µM*	-3.4%	-28.8%[10 µM]
COc1ccccc1CNC(=O)CN1C(=O)CSc2ccc(S(=O)(=O)N3CCCCC3)cc21	-7.8%[46 µM]	·	·	·	·
CCn1nnc(NC(=O)c2cccnc2)n1	-0.2%	-3.4%	-13.1%	25.1µM*	-8.1%
Cc1nnc(SC(C)C(=O)NC2CCCc3ccccc32)n1-c1ccccc1 (stereo unspecified)	-3.6%	?	6.3%	·	-3.9%[10 µM]
CC(=O)OC[C@@H]1O[C@@H](O/N=C2/C[C@@H](O)[C@@H](O)[C@@H]3[C@@H]4C(=O)N(Cc5ccccc5)C(=O)[C@H]4CC[C@H]23)[C@H](OC(C)=O)[C@H](OC(C)=O)[C@@H]1OC(C)=O	·	·	-5.7%[13.5 µM]	·	-16.0%[10 µM]
CO[C@H]1COC(=O)[C@H](C)NC(=O)C/C=C\[C@@H](C)[C@H](OC)COC(=O)C/C=C\[C@@H]1C	·	·	2.4%[13.5 µM]	·	-0.4%[10 µM]
CC1(C)Cc2c(sc3c2c(=N)n(Cc2ccco2)c(=O)n3Cc2ccc(Cl)cc2)CO1	1.7%	17.8µM*	?	-13.1%	-23.5%
Cc1ccc2c(c1)c(N=NC(N)=O)c(O)n2C	·	0.3%[9.22 µM]	2.4%	·	5.3%[10 µM]
Cn1c(O)c(N=N/C(=N/c2ccccn2)c2ccccn2)c2cc(Br)ccc21	·	·	14.1µM*	22.4µM*	·
Cc1nc(N)sc1-c1csc(N(C)c2ccc(O)cc2)n1	?	-10.7%	14.1µM*	14.1µM*	-33.6%
CC(=O)Nc1cccc(NS(=O)(=O)Cc2ccc(Cl)cc2)c1	8.0%	-13.8%	28.2µM*	-12.5%	-15.5%[0.074 µM]
Cc1cccc(N2C(=O)CSC23C(=O)N(CC(=O)NCc2ccccc2Cl)c2ccccc23)c1 (stereo unspecified)	-8.3%[46 µM]	·	·	·	·
Cc1ccc(N=Nc2c(O)c(S(=O)(=O)O)cc3cc(S(=O)(=O)O)ccc23)c(C)c1	·	·	?	-7.7%	-10.6%[10 µM]
CC(=O)C1=C(O)C(=O)N(Cc2cccnc2)C1c1ccccc1Cl (stereo unspecified)	4.5%	0.7%	?	-18.3%	13.7%
CC(C)CC(=O)NS(=O)(=O)c1ccc(N)cc1	-7.1%	-0.2%	10µM*	-2.0%	-4.6%[10 µM]
Cc1ccc(NS(=O)(=O)c2cc([N+](=O)[O-])ccc2NNC(=S)Nc2cccc(Cl)c2)c(C)c1	?	10.9%	0.282µM*	28.2µM*	31.1%[10 µM]
O=S(=O)(c1ccc(Cl)cc1)N1CCSC1c1ccco1 (stereo unspecified)	12.8%	-15.9%	?	-3.8%	-2.3%
O=C(NCCc1ccc(Cl)cc1)c1cnc2sc(N3CCCC3)nn2c1=O	8.8%[46 µM]	·	·	·	·
Cc1nn(Cc2ccc(F)cc2)c(C)c1NC(=O)CCCn1nc([N+](=O)[O-])cc1C	4.6%[46 µM]	6.6%	4.4%	·	-38.8%
COCCSc1ccccc1C(=O)NCc1ccco1	-1.5%	22.9%	14.1µM*	8.91µM*	10.4%
COc1ccccc1N1CCN(C2=NS(=O)(=O)c3ccccc32)CC1	-10.4%	-19.1%	17.7%	-7.9%	18.6%[10 µM]
CCCCn1c(SCC2CCCO2)nc2cc(S(N)(=O)=O)ccc21 (stereo unspecified)	24.6%	-1.9%	-4.0%	-1.1%	-0.3%
Cc1ccc(S(=O)(=O)NC(=O)Nc2cc(C)ccc2F)cc1	?	-4.5%	28.2µM*	-4.3%	1.3%
